# Screens deposited in PubChem by Sanford-Burnham Center for Chemical Genomics.
# This excerpt belongs to a sample that is enriched for hits.
# DUSP3 inh – VHR1 phosphatase inhibitors, primary screen, biochemical, colorimetric, HTS | Dual specificity protein phosphatase 3 (Homo sapiens), P51452 | recombinant VHR phosphatase, colorimetric substrate read-out | inhibition, % at 20 µM | 50,000 tested, 0.7% active | AID 1992, 2009; in the data active means inhibition above about 60%
# Target sequence (P51452 whole entry, looked up): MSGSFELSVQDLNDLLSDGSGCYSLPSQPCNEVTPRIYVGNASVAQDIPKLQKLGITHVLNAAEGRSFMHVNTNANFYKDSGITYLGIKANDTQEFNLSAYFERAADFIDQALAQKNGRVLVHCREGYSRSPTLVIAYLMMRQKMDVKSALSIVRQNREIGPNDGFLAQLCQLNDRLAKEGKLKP
# Active calls of the source: *.
SMILES,DUSP3 inh
CCOC(=O)c1[nH]nc2c1C(=O)N(c1ccc(Br)cc1)C2=O,98*
CC1=C(C(=O)OCCCc2ccccc2)C(c2ccccc2[N+](=O)[O-])CC(=O)N1 (stereo unspecified),-5
Cn1c(=O)c2c(nc(N/N=C/c3ccccc3Cl)n2Cc2ccccc2)n(C)c1=O,-8
COCc1cc(CN(C)C2CCCCC2)c(O)c2ncccc12,0
CCOc1cc(/C=C/c2[nH]c(=O)[nH]c(=O)c2[N+](=O)[O-])ccc1O,-16
CCN1C(=O)/C(=C\c2ccc(-c3ccc(F)cc3)o2)SC1=S,-5
O=C(Cn1cnc([N+](=O)[O-])n1)Nc1ccc(Br)cc1,-4
CCN(CC)c1ccc(NC(=O)C(c2ccccc2)c2ccccc2)cc1,-12
Cc1cc(/C=C2/SC(=S)NC2=O)c(C)n1-c1cccc(Cl)c1,95*
COC(=O)c1nn2c(C(F)(F)F)cc(-c3ccccc3)nc2c1Br,-6
COc1ccc(S(=O)(=O)N2CCN(C(=O)c3cccc(F)c3)CC2)cc1,-21
COc1cc(C2CC(=O)Nc3c2ccc2ccccc32)cc(Br)c1OC (stereo unspecified),103*
CCOC(=O)C1=C(c2ccccc2)N=c2s/c(=C\c3ccc[nH]3)c(=O)n2C1c1cc(OC)ccc1OC (stereo unspecified),-7
CCc1ccc(NC(=S)NC(=O)c2ccc(Cl)cc2)cc1,2
O=C1NC(=S)N(c2cccc(Br)c2)C(=O)/C1=C/c1ccc(-c2ccccc2C(=O)O)o1,80*
CC(C)c1ccc(/C=C2\SC(=S)NC2=O)cc1,-15
CC1(C)CC(=O)C(C2(O)C(=O)Nc3ccc(Br)cc32)CO1 (stereo unspecified),-11
COC(=O)c1cc(C(=O)Nc2ccccc2OC)cc([N+](=O)[O-])c1,-36
COc1cc(C2CC(=O)Nc3c2ccc2ccccc32)cc(OC)c1OC(C)=O (stereo unspecified),2
O=C(COc1ccc(Cl)cc1Br)NNC(=O)c1ccc(-c2ccccc2)cc1,-8
COc1cc2c(cc1NC(=O)COc1ccc(C)cc1C)oc1ccccc12,-6
CN(C)c1ccc(/C=C/C(=O)c2ccc3ccccc3c2)cc1,-8
CCOc1ccc(C=C2C(=O)c3ccccc3C2=O)cc1Cl,7
COc1ccccc1C/C(N)=N/OC(=O)c1ccc(I)cc1,4
CN1C(=O)NC(=O)/C(=C/c2ccc(I)o2)C1=O,2
SMILES,DUSP3 inh
CCOC(=O)/C=C(\C)Nc1cc(C)nn1-c1ccccc1,110*
CCOc1cc(C=C2C(=O)NC(=O)NC2=O)ccc1OCc1ccc(Cl)cc1,2
CCOC(=O)c1ccc(NC(=O)CN(c2ccc(OCC)cc2)S(=O)(=O)c2ccc(Br)cc2)cc1,-9
O=C(Nc1c(Cl)cccc1Cl)C1C2CC/C=C\CC/C=C/CCC21 (stereo unspecified),112*
O=C(O/C(=C/c1nccn1Cc1ccc(Cl)cc1)c1ccccc1)c1ccccc1,-5
O=C1CC(c2ccccc2)CC2=C1C(c1coc3ccccc3c1=O)Nc1ccccc1N2 (stereo unspecified),112*
Cc1ccc(/C=C(\C#N)c2nc(-c3ccc(C)c(C)c3)cs2)o1,60
CC(C)(C)c1ccc(OCCOc2ccc(/C=N/n3cnnc3)cc2)cc1,3
COc1ccccc1C1NC(=S)NC(C)=C1C(=O)Nc1cccc(Cl)c1 (stereo unspecified),10
O=C1C(=O)N(c2cccc(Br)c2)C(c2ccc([N+](=O)[O-])cc2)/C1=C(/O)c1ccccc1 (stereo unspecified),-10
CC1=C(C#N)c2nc(N)c(C#N)c(C)c2/C1=C/c1ccc(-c2ccc(C(=O)O)c(Cl)c2)o1,92*
O=C1NC(=S)S/C1=C/c1cc(Cl)ccc1OCc1ccccc1,-3
O=C(/C=C/c1ccco1)/C=C/c1ccc(-c2ccc(Cl)c(Cl)c2)o1,89*
O=C1NC(=S)N(c2ccccc2F)C(=O)/C1=C/c1ccc(I)o1,86*
COc1ccc(C2CC(=O)C3=C(C2)Nc2ccccc2NC3c2ccccc2)cc1 (stereo unspecified),23
CC1(C)C(C(=O)Nc2cccc3ccccc23)C1(C)C,-9
Cc1nc2ccccn2c(=O)c1N,-7
CCOc1ccc(Nc2nc(-c3ccccn3)cs2)cc1,-11
COc1ccc(-c2ccc(/C=C3/C(=O)NC(=O)N(c4ccc(C)cc4)C3=O)o2)c([N+](=O)[O-])c1,11
CCc1ccccc1NC(=O)CN(c1ccc(Oc2ccccc2)cc1)S(C)(=O)=O,3
COc1ccc(Br)c(/C=N/NC(=O)CCCCCCC(=O)N/N=C/c2cc(OC)ccc2Br)c1,-17
COc1ccccc1C/C(N)=N/OC(=O)c1ccccc1Br,-1
CCOc1ccccc1CN1CCN(Cc2cc(OC)ccc2O)CC1,-4
Cc1c(Cl)cccc1NC(=O)C1(C)CC2c3ccccc3C1c1ccccc12 (stereo unspecified),79*
Cc1ccc(N=Cc2ccc(C#N)cc2)cc1F,-25
SMILES,DUSP3 inh
O=C(CCCOc1ccc(Cl)cc1Cl)Oc1ccc(Cl)cc1Cl,-18
COc1ccc(NC(=O)C2C3CCC4C(CCC32)C4(Cl)Cl)cc1 (stereo unspecified),-11
Cc1cc(C)cc(-n2c(C)cc(C=C3SC(=S)NC3=O)c2C)c1,-5
CC(C)c1ccc(N2C(=O)NC(=O)/C(=C/c3ccc([N+](=O)[O-])o3)C2=O)cc1,85*
O=C(COc1ccc2ccc(=O)oc2c1)Nc1ccccn1,-38
CN(C)c1ccc(C2Nc3ccc(C(=O)c4ccccc4)cc3NC3=C2C(=O)CCC3)cc1 (stereo unspecified),17
Cc1ccc([N+](=O)[O-])cc1-c1ccc(/C=C2\C(=O)NC(=O)N(c3ccc(Cl)cc3)C2=O)o1,-30
CCCOc1ccc(N2C(=O)CC(N3CCN(c4ccccc4)CC3)C2=O)cc1 (stereo unspecified),-13
CCOc1cc(OCC)cc(C(=O)Nc2ccc(I)cc2Cl)c1,4
CCOC(=O)c1sc(NC(=O)Nc2cccc(Cl)c2)c(C(N)=O)c1C,-20
COc1ccc(CN2CCN(C3CC4CCC3C4)CC2)c(OC)c1OC (stereo unspecified),-7
Cc1cc(C(=O)O)ccc1-n1c(C)ccc1C,58
CCn1c2ccccc2c2cc(NC(=O)Cc3ccc(Cl)cc3)ccc21,23
CCC1CCc2c(sc(NC(=O)c3ccc(Br)o3)c2C(=O)OC)C1 (stereo unspecified),-14
O=C(COc1ccc(Cl)cc1Cl)NCCCOCC(=O)Oc1ccc(Cl)cc1Cl,104*
COc1ccc2c(c1)-c1c(ssc1=Nc1ccc(S(=O)(=O)Nc3nccs3)cc1)C(C)(C)N2,-7
Cc1cc(OCC(=O)Nc2cccc(I)c2)ccc1Br,-2
O=C(N/N=C/c1cccs1)c1sc2cc(Cl)ccc2c1Cl,-3
CCCOC(=O)c1ccc(NC(=O)COc2ccc(OC)cc2)cc1,-14
O=C(NNC(=O)c1ccco1)c1cccc(I)c1,5
CCN(CC)c1ccc(Nc2nc(-c3c(C)nc4ccccn34)cs2)cc1,55
O=C(c1ccccc1)c1ccc2[nH]c3ccccc3c2c1,-3
COC(=O)c1ccc(/C=N/NC(=O)CCc2c(C)n[nH]c2C)cc1,1
NC(=O)c1c(NC(=O)C2c3ccccc3Oc3ccccc32)sc2c1CCCCCC2,-17
CC(C)(C)c1cc(C(=O)N/N=C/c2cc(C(C)(C)C)c(O)c(C(C)(C)C)c2)n[nH]1,-7
Cc1cc(/C=N\Nc2ccc([N+](=O)[O-])cn2)c(C)n1-c1ccc(O)cc1,85*
Cc1cc2[nH]c(=O)cc(-c3ccccc3)n2n1,-13
O=C1CC(c2ccc(Cl)cc2)CC2=C1C(c1ccc3c(c1)OCO3)Nc1ccccc1N2 (stereo unspecified),-20
